Pf growth 96h: inhibits malaria parasite growth, 96 h; P. falciparum luciferase reporter growth, 96 h; Potency, µM (series often up to 28.7 µM), without a hit: top-dose activity change, negative = inhibition, actives largely listed as inhibitors; hit rate 6.9% among 320,000; AID 504834; also: % is scaled to controls: 0 for no effect and ±100 for the full control effect
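Plates of compound plus infected erythrocytes (2% hematocrit, 0.05% parasitemia final) incubate 96 hours, 37 C, 5% CO2. Detection reagent added; reduced luminescence from the parasites' luciferase reporter flags inhibition.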
NS1 function inh: blocks influenza NS1 protein function | hit rate 0.4% among 270,000 | Potency, µM (doses to about 46.1 µM), inactives show top-dose activity, positive = more growth; calls by dose curve; also: actives are rising curves; nearly all actives have a fitted effect of over 50% in size
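S. cerevisiae expressing influenza A NS1, grown in glucose, washed, then diluted 1:100 into pH 6.0 -URA galactose medium with 23 nl compound. Growth recovery read as OD600; NS1-free strain serves as control.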
Sm TGR block: blocks Schistosoma mansoni thioredoxin glutathione reductase; Potency, µM (series often up to 114 µM), without a hit: at the highest dose activity change, negative = inhibition, hits mostly inhibitors; AID 485364; hit rate 3% among 360,000; Q962Y6; purified TGR, DTNB reduction, TNB absorbance 405 nm; also: % is scaled to controls: 0 for no effect and ±100 for the full control effect; nearly all actives have a fitted effect of over 60% in size
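TGR 20 nM + NADPH 100 uM (dispensed conc.), cpd preinc 15 min RT; start with NADPH (500 uM addition) then DTNB (15 mM addition). Kinetic TNB absorbance, 405 nm filter. Four-parameter Hill fit across titration.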
Pf growth 48h: P. falciparum growth inhibition at 48 hours (one generation); hit rate 5.9% among 310,000; Potency, µM (doses to about 28.7 µM), for the others: at the highest dose activity change, negative = inhibition, most hits filed as inhibitors; AID 504832; P. falciparum luciferase growth in erythrocytes, 48 h; also: % is scaled to controls: 0 for no effect and ±100 for the full control effect
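Luciferase-expressing P. falciparum in infected erythrocytes (2% hematocrit, 0.1% parasitemia final) in RPMI 1640/0.5% Albumax were exposed to compound for 48 hours at 37 C, 5% CO2; growth read as luminescence.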
AMA1 RON2 block: AMA1-RON2 (P. falciparum) interaction inhibition; Potency, µM (series often up to 58.2 µM), for the others: at the highest dose activity change, negative = inhibition, actives largely listed as inhibitors; AlphaScreen AMA1-biotinylated RON2 peptide binding; AID 720542; hit rate 0.2% among 360,000;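 also: 0% = vehicle wells and -100% = peptide control; nearly all actives have a fitted effect of over 45% in size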
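AMA1 (3D7) with his tag at 25 nM final met compounds first, then biotinylated RON2 peptide at 25 nM; detection used donor plus acceptor beads, 10 µg/mL apiece, read by AlphaScreen after 30 min at room temperature.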
* marks the source's active call; other numbers are inactive results; i = inactive; ? = inconclusive; . = no result given. The list is not random: actives were taken first. Their share in the collection is about 11%. Unless noted, calls follow the shape of the dose curve; as a rule, active = well fitted curve in the direction sought with a large enough effect; inconclusive = small, poorly fitted or top-dose-only effect, or another doubt; inactive = no such curve, though single readings can be large; an effect the other way counts as inactive or inconclusive. Potency is read from the fitted curve at half-maximal effect.

SMILES	Pf growth 96h	NS1 function inh	Sm TGR block	Pf growth 48h	AMA1 RON2 block
CSc1nc(Oc2ccccc2)c2sccc2n1	-7.1%	-14.9%	0.8%	-0.5%	45.5%
CCn1cc(C(=O)O)c(=O)c2cc(F)c(N3CCN(S(=O)(=O)c4ccc(NC(C)=O)cc4)CC3)cc21	?	?	-10.7%	6.57µM*	51.9%
COc1cccc(/C=C/C(=O)OCC(=O)Nc2cc(S(=O)(=O)N3CCOCC3)ccc2C)c1	-3.0%	.	-1.5%	-6.0%	1.6%
Cc1ccc(C(=O)COC(=O)c2cnccn2)cc1[N+](=O)[O-]	?	2.8%	-1.0%	-9.5%	-2.3%
COc1nc(NCC(C)C)nc(Oc2ccc(=O)n(-c3ccccc3)n2)n1	16.8%	-3.9%	7.9%	.	15.6%
COc1ccc(-c2nc(N)ncc2-c2ccc(OC)c(OC)c2)c(O)c1	-2.9%	-1.7%	-14.5%	-7.2%	-11.9%
COC(=O)c1cc(S(=O)(=O)NCc2cccs2)c[nH]1	11.7µM*	-11.3%	6.9%	2.9%	9.1%
CCOc1ccc(Nc2cc(C)nc3nc(Cc4ccc(Cl)cc4)nn23)cc1	.	.	1.5%	.	.
Cc1ccnc(NC(c2cc(C)ccc2O)c2ccc3cccnc3c2O)c1 (centres undefined)	.	.	0.355µM*	.	.
CCNC(=S)N1CCC(C(N)=O)CC1	-16.6%	3.3%	11.3%	16.8%	-5.3%
CCNC(=O)NCc1cccc(Cl)c1	-16.1%	.	.	-1.5%	.
COc1ccc(OC)c(S(=O)(=O)N2CCC3(CC2)OCCN3S(=O)(=O)c2cccs2)c1	10.4µM*	.	-23.3%	?	-6.9%
COc1ccc(CNCc2ccc(OC)c3ccccc23)cc1	2.33µM*	2.8%	-2.2%	1.1%	-17.8%
Cc1c(C(=O)NC2CCCc3ccccc32)oc2ccc(S(=O)(=O)N3CCCCC3)cc12 (centres undefined)	1.85µM*	10.8%	-1.2%	?	-10.1%
CS(=O)(=O)c1ccc(C(=O)OC2CCOC2=O)cc1[N+](=O)[O-] (centres undefined)	?	0.4%	2.82µM*	6.57µM*	6.9%
COc1ccc(N2C(=O)C3CCCN3C2c2ccc(C)o2)cc1 (centres undefined)	3.0%	3.9%	-13.3%	-9.3%	17.2%
COC(=O)[C@]12CCCCC=C1N(Cc1ccc(Cl)cc1Cl)C(=O)[C@H](CC(=O)NCC1CCCCC1)C2	.	.	.	.	2.8%
O=C(O)C1Nc2c(Cl)cc(Cl)cc2C2C=CCC12 (centres undefined)	?	10.3%	?	14.4%	14.1µM*
Cn1c(=O)[nH]c2c(c1=O)CCO2	.	.	.	.	14.1%
O=C(OCC1OC(OC(=O)c2cc(O)c(O)c(OC(=O)c3cc(O)c(O)c(O)c3)c2)[C@@H](OC(=O)c2cc(O)c(O)c(OC(=O)c3cc(O)c(O)c(O)c3)c2)C(OC(=O)c2cc(O)c(O)c(OC(=O)c3cc(O)c(O)c(O)c3)c2)C1OC(=O)c1cc(O)c(O)c(OC(=O)c2cc(O)c(O)c(O)c2)c1)c1cc(O)c(O)c(OC(=O)c2cc(O)c(O)c(O)c2)c1 (some centres undefined)	3.01µM*	.	.	3.38µM*	.
CC(C)(C)Nc1nc(Cl)nc(NC2CCCCC2)n1	13.1µM*	21.8%	-0.8%	-18.7%	0.9%
COC(=O)CNC(=O)C1Nc2ccccc2C2C=CCC12 (centres undefined)	.	.	.	.	-7.6%
Cc1ccc(C(=O)n2ncn(C)c2=S)cc1	11.2%	0.2%	17.8µM*	0.0%	-0.3%
COc1ccc(CNC(=O)COC(=O)/C=C/c2ccco2)cc1	-10.5%	.	35.5µM*	-9.7%	-5.8%
Cc1ccsc1-c1nc(CN2CCN(C)C(=O)[C@@H]2C)c(C)o1	i	5.8%	31.6µM*	-17.8%	-30.7%
SMILES	Pf growth 96h	NS1 function inh	Sm TGR block	Pf growth 48h	AMA1 RON2 block
COc1ccc(-c2cncnc2-c2ccc(OC)cc2O)cc1	?	-3.3%	0.4%	?	-3.5%
O=C(O)C1Nc2c(O)cccc2C2C=CCC12 (centres undefined)	14.7µM*	8.1%	8.91µM*	10.2%	-25.7%
CC(=O)c1ccc(N(CC(=O)NCc2ccc3c(c2)OCO3)C(=O)c2csnn2)cc1	-4.6%	3.3%	6.4%	?	8.3%
COc1ccc(-c2nc(CSCC(=O)NCc3ccccc3Cl)c(C)o2)cc1OC	.	.	-3.4%	.	.
COc1ccc(C(=O)Nc2cccc(C(=O)N3CCN(C)CC3)c2)cc1	0.131µM*	1.0%	-2.4%	135.6%	2.4%
N#Cc1cc2ccccc2n2nnnc12	42.6%	-9.6%	2.8%	9.7%	14.7%
COC(=O)c1ccc2c(c1)NC(=O)c1ccccc1S2	-7.6%	11.0%	8.5%	-21.8%	-14.6%
COc1cc(NC(=O)CCS(=O)(=O)c2ccc3c(c2)oc(=O)n3C)cc(OC)c1OC	2.33µM*	10.0%	-25.3%	-28.7%	-11.0%
C=C(C)Cn1c(CCn2c3ccccc3c3ccccc32)n[nH]c1=S	7.38µM*	8.6%	1.2%	10.8%	51.4%
Cc1sc2ncnc(NCc3ccco3)c2c1C	9.28µM*	-5.5%	-35.0%	-5.5%	-7.4%
CCOC(=O)C(Cc1ccccc1)NC(=O)CCc1c(C)nc2nc(C)nn2c1C (centres undefined)	7.38µM*	4.0%	8.8%	5.8%	-11.5%
O=C(CCn1cnc2onc(-c3ccc(F)cc3)c2c1=O)N1CCN(c2ccccc2)CC1	.	.	-1.3%	.	.
CNC(=O)COC(=O)/C=C/c1ccco1	10.7%	2.5%	25.1µM*	-4.4%	3.3%
CCC(=O)N1N=C(c2c(-c3ccccc3)c3cc(Cl)ccc3[nH]c2=O)CC1c1ccco1 (centres undefined)	?	15.7%	-21.4%	10.4µM*	0.4%
Cc1ccc(C)c(OCCC(=O)OCC(=O)c2c(N)n(C)c(=O)n(C)c2=O)c1	16.8%	.	1.1%	-14.8%	-3.3%
COc1cc(/C=C(/C#N)C(=O)Nc2cc(C(F)(F)F)ccc2Cl)ccc1OCC(=O)Nc1cccc(C(F)(F)F)c1	.	.	.	.	10.4%
O=C(O)C1Nc2c(Cl)cc(Cl)c(Cl)c2C2C=CCC12 (centres undefined)	.	.	.	.	-12.7%
